Test [1] has as its system Wnt5a (protein binding on small-molecule microarray). Kind of test: Wnt5a binders on small-molecule microarray, primary screen, biophysical, 635/667 nm fluorescence (AID 1142).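 Also: fluorescence read at 667 nm with signal to noise per printed feature.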 The note with it: 635 nm fluorescence, higher = more signal.
Test [2] in a line: cell viability in Huh7 cells, primary screen, cytotoxicity control for HCV replication inhibitor project, CellTiter-Glo luminescence, basal, 48 h (AID 1143).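 Also: Huh7 hepatoma cells carrying a hepatitis C replication reporter with no stimulus; test concentration not given here.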 The note with it: Huh7 HCV replicon, higher = more signal, called active from +8 up or from −8 down.
The nature of test [3]: P. aeruginosa biofilm formation inhibitors, primary screen, PAO1 strain, BacTiter-Glo luminescence, LB-PBS (AID 1144). The note with it: 12 h, higher = more signal.
Test [4] in a line: CREB reporter modulators without forskolin, primary screen, cell-based, PC12, CRE-LacZ reporter, unstimulated (AID 1145). As to conditions: no forskolin, luminescence, 4.5 h, higher = more signal, called active from +8 up or from −8 down.
Test [5] is described as follows: CREB reporter modulators under forskolin, primary screen, cell-based, PC12, CRE-LacZ reporter, forskolin-stimulated (AID 1146).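 Also: PC12 cells with 6xCRE LacZ reporter stimulated by forskolin 10 µM; beta-galactosidase reporter signal reflecting CREB driven transcription.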 As to conditions: luminescence, 4.5 h, higher = more signal, called active from +8 up or from −8 down.
Test [6] has as its target Streptavidin (Streptomyces avidinii) (UniProt P22629). The test is described as follows: streptavidin binders on small-molecule microarray, primary screen, artefact control for SMM compound annotation, biophysical, 635/667 nm fluorescence (AID 1147).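 Also: signal reflects streptavidin binding to arrayed compounds as a control protein.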 The note with it: streptavidin binding, higher = more signal.
A short description of test [7]: small-molecule binders of probe aInhba, primary screen, biochemical, small-molecule microarray, 635/667 nm fluorescence (AID 1148).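 Also: score merges 667nm spot fluorescence with signal-to-noise for antibody binding to printed compounds.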 The note with it: higher = more signal.
Test [8] has as its target Torsin-1A (Homo sapiens) (UniProt O14656). The test is described as follows: torsin A binders from cell lysate, primary screen, small-molecule microarray, wild-type, 635/667 nm (AID 1149). As to conditions: COS7 hTOR1A-WT lysate, 635 nm fluorescence, higher = more signal.
Test [9] has the same target. Kind of test: small-molecule binders of mutant TOR1A in lysate, primary screen, cell lysate, small-molecule microarray, COS7 lysate, 635/667 nm fluorescence (AID 1150).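 Also: score pools 667 nm emission and signal to noise measuring lysate protein binding.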 As to conditions: COS7 hTOR1A mutant lysate, 635 nm fluorescence, higher = more signal.
The subject of test [10] is Sonic hedgehog protein (Shh). The test is described as follows: small-molecule binders of Shh protein, primary screen, biochemical, small-molecule microarray, 635/667 nm fluorescence (AID 1151).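 Also: Shh protein binding to compounds spotted on small-molecule microarray slides; score combines spot fluorescence intensity with signal-to-noise across triplicate slides.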 As to conditions: small-molecule microarray binding, 635 nm fluorescence; higher = more signal.

Calls of active or inactive are those of the source. Unless noted, no rule for the calls is given here.

Streptavidin (Streptomyces avidinii), sequence (P22629 whole entry, looked up): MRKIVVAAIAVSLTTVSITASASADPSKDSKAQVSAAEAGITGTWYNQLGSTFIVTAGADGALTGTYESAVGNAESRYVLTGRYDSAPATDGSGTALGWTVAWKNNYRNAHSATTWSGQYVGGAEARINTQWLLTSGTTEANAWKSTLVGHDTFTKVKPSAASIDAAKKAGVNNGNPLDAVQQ
Torsin-1A (Homo sapiens), sequence (O14656 whole entry, looked up): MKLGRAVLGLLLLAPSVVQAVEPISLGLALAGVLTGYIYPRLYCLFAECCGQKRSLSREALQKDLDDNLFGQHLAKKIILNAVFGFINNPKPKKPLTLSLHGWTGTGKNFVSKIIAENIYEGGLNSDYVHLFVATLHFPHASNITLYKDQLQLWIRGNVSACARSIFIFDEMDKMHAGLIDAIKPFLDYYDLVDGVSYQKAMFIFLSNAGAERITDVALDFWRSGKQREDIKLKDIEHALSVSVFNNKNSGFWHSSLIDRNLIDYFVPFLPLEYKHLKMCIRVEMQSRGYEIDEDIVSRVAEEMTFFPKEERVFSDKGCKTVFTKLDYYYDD

As to `C=C(CCCC)/C(=C/C[C@H](OC(C)=O)c1ccc(CO)o1)c1cnc2ccccc2c1`, the composite z-score in test [1] stood at 0.465; in test [6], 1.25; in test [7], 0.0278; in the test with Torsin-1A (Homo sapiens) [8] it was 0.749; with Torsin-1A (Homo sapiens) [9] it was 1.08; in test [10], 1.89. The z-score is 0.665 (inactive) in test [2], -1.22 (inactive) in test [3], 0.0563 (inactive) in [4] and 1.65 (inactive) in test [5].
Consider `CCOC(=O)C[C@H]1[C@H](OC(=O)Cc2ccc3c(c2)OCO3)[C@@H](NC(=O)C2CCCCC2)c2cc(OCCCO)ccc2N1C(=O)Cc1ccc(OC)cc1`, for which the composite z-score came to 0.142 in [1]; 0.219 in test [6]; 0.0301 in [7]; 0.146 with Torsin-1A (Homo sapiens) [8]; 0.511 in the test with Torsin-1A (Homo sapiens) [9]; 0.541 in test [10]. The z-score in test [2] is -1.15 (inactive); in test [3] it was -0.0589 (inactive); in test [4], 6.93 (inactive); in [5], -0.943 (inactive).
On to `CS(=O)(=O)CCOC(=O)C1=CC(c2ccc(CO)cc2)=CC(C2CC2)N(Cc2cc3c(cc2Br)OCO3)C=C1C(=O)OCCS(C)(=O)=O` (stereo not given), for which the composite z-score in test [1] was 0.377; in test [6] it was 1.54; in test [7] it was -0.0645; with Torsin-1A (Homo sapiens) [8] it was 0.0194; with Torsin-1A (Homo sapiens) [9] it was 1.45; in test [10] it was 0.595. Also, the z-score is -3.38 (inactive) in [2], -0.992 (inactive) in test [3], 5.81 (inactive) in test [4] and -2.41 (inactive) in [5].
In the case of `COC(=O)[C@@]1(Cc2ccccc2)[C@H]2c3cc(C(=O)N4CCCC4)n(C)c3C[C@H]2CN1C(=O)c1ccccc1`, the composite z-score is 0.0131 in [1]; 1.64 in test [6]; 0.271 in test [7]; -0.212 with Torsin-1A (Homo sapiens) [8]; 0.0645 with Torsin-1A (Homo sapiens) [9]; -0.157 in test [10]. The z-score in test [2] is -1.6 (inactive); in test [3], 0.218 (inactive); in [4], -0.182 (inactive); in test [5] it was 0.504 (inactive).
On to `O=C1OCCC=C[C@H]2OC34C=CCN(Cc5ccccc5)C(=O)[C@H]3N(CCCO)C(=O)[C@@H]4C12` (stereo not given in full), for which the composite z-score in test [1] is -0.419; in test [6], -0.399; in [7] it was -0.128; with Torsin-1A (Homo sapiens) [8] it was -0.8; in the test with Torsin-1A (Homo sapiens) [9], -0.586; in test [10], -0.174. Moreover, the z-score in [2] was -3.89 (inactive); in [3], -2.36 (inactive); in test [4], -1.31 (inactive); in test [5], -1.18 (inactive).
On to `C=CCC(OC(C)=O)[C@@H]1[C@@H](N(Cc2cccc3ccccc23)C(=O)c2cccc3ccccc23)c2cc(OCCCO)ccc2N1C(=O)c1ccc2ccccc2n1` (stereo not given in full), for which the composite z-score is -0.0721 in [1]; 0.193 in [6]; -0.0791 in [7]; -0.309 in the test with Torsin-1A (Homo sapiens) [8]; -0.297 with Torsin-1A (Homo sapiens) [9]; 0.832 in test [10]. Further, the z-score in test [2] is -1.66 (inactive); in test [3], 0.603 (inactive); in test [4], 0.265 (inactive); in test [5], 0.446 (inactive).
In the case of `CC(C)(C)N1CC=CC23O[C@@H]4C=CCOC(=O)[C@@H]4[C@H]2C(=O)N(CCCCCO)[C@@H]3C1=O` (stereo not given in full), the composite z-score in [1] was -0.248; in test [6], -1.41; in test [7], -0.421; with Torsin-1A (Homo sapiens) [8], -0.803; with Torsin-1A (Homo sapiens) [9] it was -1.05; in [10] it was -0.15. Further, the z-score is 0.228 (inactive) in test [2], 0.123 (inactive) in test [3], -0.631 (inactive) in test [4] and 0.687 (inactive) in [5].
Take `CC(C)C[C@@H]1NC(=O)[C@H]2C[C@@H](C(=O)NCCCCCCNC(=O)CS)[C@@H](c3cccc(OCCO)c3)N2C1=O`: the composite z-score in test [1] was found to be 1.35; in [6], 0.357; in test [7] it was 0.0574; in the test with Torsin-1A (Homo sapiens) [8] it was 1.53; with Torsin-1A (Homo sapiens) [9], 1.67; in [10] it was 2.13. In addition, the z-score was 0.263 (inactive) in [2], -0.436 (inactive) in [3], -1.49 (inactive) in [4] and -1.47 (inactive) in test [5].
With `O=C1O[C@H](c2ccccc2)[C@H](c2ccccc2)N2[C@H]1[C@@H](C(=O)N1CCN(c3ncccn3)CC1)[C@]1(C(=O)Nc3ccccc31)[C@H]2c1ccc(OCCO)cc1`, the composite z-score in [1] is 0.505; in test [6], -0.0363; in [7], 0.0588; in the test with Torsin-1A (Homo sapiens) [8], 1.43; with Torsin-1A (Homo sapiens) [9], 0.36; in test [10], 1.98. Further, the z-score was -5.5 (inactive) in test [2], -2.01 (inactive) in [3], -0.528 (inactive) in [4] and -0.222 (inactive) in test [5].
Take `[N-]=[N+]=NCc1ccccc1C[C@@]1(C(=O)NCC(O)CO)N=C(c2ccc(OCCCO)cc2)O[C@@H]1c1ccccc1CN=[N+]=[N-]` (stereo not given in full): the composite z-score in test [1] was 0.604; in test [6] it was 1.43; in [7], 0.533; with Torsin-1A (Homo sapiens) [8] it was 0.441; in the test with Torsin-1A (Homo sapiens) [9], 1.39; in test [10], -0.393. Besides, the z-score in test [2] was -1.84 (inactive); in test [3] it was -0.376 (inactive); in test [4], -0.435 (inactive); in test [5], -0.554 (inactive).
Turning to `C=CCNC(=O)[C@H]1[C@@H]2C(=O)O[C@@H](c3ccccc3)[C@@H](c3ccccc3)N2[C@@H](c2ccc(O)cc2)[C@]12C(=O)N(C(=O)OCCOC)c1ccc(C#CCCO)cc12`, the composite z-score was 0.317 in test [1]; -0.0841 in test [6]; -0.0954 in test [7]; 0.846 with Torsin-1A (Homo sapiens) [8]; 0.432 with Torsin-1A (Homo sapiens) [9]; 1.08 in test [10]. Besides, the z-score is -0.185 (inactive) in test [2], -0.176 (inactive) in test [3], -0.141 (inactive) in test [4] and 0.567 (inactive) in test [5].
Regarding `COCCOC(=O)N1C(=O)[C@@]2(c3cc(C#CCNC(N)=O)ccc31)[C@H](C(=O)N1CCN(c3ncccn3)CC1)[C@H]1C(=O)O[C@H](c3ccccc3)[C@H](c3ccccc3)N1[C@@H]2c1ccccc1OCCO`, the composite z-score in test [1] amounted to 0.518; in [6], 0.605; in test [7], 0.0184; in the test with Torsin-1A (Homo sapiens) [8], 0.223; in the test with Torsin-1A (Homo sapiens) [9] it was 0.416; in [10], 0.692. For the same compound, the z-score in [2] is -1.32 (inactive); in [3], -0.94 (inactive); in test [4] it was -0.141 (inactive); in [5], -0.44 (inactive).
In the case of `COC(=O)C[C@H]1O[C@]2(C(=O)N(Cc3ccccc3)c3ccc(NC(C)=O)cc32)[C@@H](C)[C@@H]1[Si](C)(C)c1ccc(OC)cc1`, the composite z-score is 0.0998 in [1]; 0.174 in test [6]; -0.251 in test [7]; -0.0471 with Torsin-1A (Homo sapiens) [8]; 0.033 with Torsin-1A (Homo sapiens) [9]; 0.978 in [10]. Moreover, the z-score was -0.796 (inactive) in test [2], 0.695 (inactive) in test [3], 1.84 (inactive) in test [4] and -0.792 (inactive) in [5].

(Values after PubChem BioAssay.)
